In PubChem BioAssay AID1347156 (National Center for Advancing Translational Sciences (NCATS), 2019):
Records with an inconclusive call do not appear. A number with no mark means an inactive call. Calls of active or inactive are those of the source. Calls come from the whole dose curve; as a rule, active = well fitted cell-killing curve with a large enough effect; inconclusive = small, poorly fitted or top-dose-only effect; inactive = flat fitted curve, though single readings scatter.
% is set by controls: 0 for no effect and ±100 for the full control effect; potency is the fitted concentration of half-maximal effect.

Experiment: DAPI mCherry counterscreen qHTS for Zika virus inhibitors; note: nearly all actives have a fitted effect of over 55% in size
Conditions: Vero cells, DAPI nuclear count cytotoxicity, imaging 48-72 h, infected with Zika reporter virus, MOI 1; series mostly up to 32.6 µM; activity change, negative = cell loss: at the top concentration
Method in brief: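 Vero cells (5,000/well), plated overnight, given compounds then recombinant ZIKV-mCherry at MOI 1 for 48-72 hrs at 37 degrees C; PFA-fixed, Hoechst-stained and imaged; nuclei counted and mCherry-positive cells scored as percent infection.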
With O=c1c(O)c(-c2ccc(O)cc2O)oc2cc(O)cc(O)c12 the “activity change, negative = cell loss” value was -7.22%.
With O=C(O)c1ccccc1-c1c2cc(I)c(=O)c(I)c-2oc2c(I)c(O)c(I)cc12 the “activity change, negative = cell loss” value was -8.64%.
For O=C(Nc1ccccc1)c1ccc2c(O)c(S(=O)(=O)c3ccc(Cl)cc3)c(=O)[nH]c2c1, the “activity change, negative = cell loss” value was -8.31%.
In the case of COc1ccc(/C=C(\C#N)c2nc(-c3cc4c(ccc5ccccc54)oc3=O)cs2)cc1O, the Potency is reported as 1 µM (active).
In the case of COc1cc(/C=C(\C#N)C(=O)Nc2nnc(C(F)(F)F)s2)ccc1OCc1ccc(C(F)(F)F)cc1C(F)(F)F, the Potency is reported as 7.08 µM (active).
In the case of CN(Cc1ccc(C(=O)O)cc1)c1ccc(OCc2c(-c3c(Cl)cccc3Cl)noc2C2CC2)nc1C(F)(F)F, the Potency is reported as 15.8 µM (active).
With O=C(O)Cn1nnc(-c2ccc(OCc3cccc(C(F)(F)F)c3)cc2)n1 the “activity change, negative = cell loss” value was -10.2%.
In the case of O=C(O)c1cc(-n2c(/C=C\c3ccc(F)cc3)nc3ccccc3c2=O)ccc1Cl, the “activity change, negative = cell loss” value is reported as -13.5%.
For C/C(=C\CC/C(C)=C/CC[C@]1(C)CCc2cc(O)cc(C)c2O1)CC/C=C(\C)C(=O)O, the Potency was 14.1 µM (active).
With CC(C)C[C@H](C(=O)O)c1cc(-c2ccc(C(F)(F)F)cc2)cc(-c2ccc(C(F)(F)F)cc2)c1 the Potency was 11.2 µM (active).
For COc1cnc(-c2ccc(Cn3c(CC(C)(C)C(=O)O)c(SC(C)(C)C)c4cc(OC[C@@H]5Cc6ccccc6N5C(C)=O)ccc43)cc2)nc1, the Potency was 15.8 µM (active).
For O=C(Nc1ccc(-c2ccc(Cl)c(Cl)c2)cc1)C1=C(O)c2ccccc2S(=O)(=O)N1, the Potency was 8.91 µM (active).
In the case of Cc1cc(C(C#N)c2ccc(Cl)cc2)c(Cl)cc1NC(=O)c1cc(I)cc(I)c1O (stereo unspecified), the Potency is reported as 8.91 µM (active).
For CC(=O)Nc1ccc(S(=O)(=O)O)c2cc(S(=O)(=O)O)c(N=Nc3ccc(N=Nc4ccc(S(=O)(=O)O)cc4)c4ccc(S(=O)(=O)O)cc34)c(O)c12, the “activity change, negative = cell loss” value was -5.95%.
In the case of Cc1ccc(-c2nnc(Nc3ccc(S(N)(=O)=O)cc3)c3ccccc23)cc1S(=O)(=O)N1CCOCC1, the “activity change, negative = cell loss” value is reported as -13.5%.
With COc1cc(-c2ccc(N=Nc3ccc4c(S(=O)(=O)O)cc(S(=O)(=O)O)c(N)c4c3O)c(OC)c2)ccc1N=Nc1ccc2c(S(=O)(=O)O)cc(S(=O)(=O)O)c(N)c2c1O the “activity change, negative = cell loss” value was -13.8%.
For COc1cc(C2Nc3ccccc3-c3nnc(SCc4ccc(Cl)cc4)nc3O2)ccc1OCC(=O)O (stereo unspecified), the “activity change, negative = cell loss” value was -19.4%.
In the case of O=C1c2c(O)ccc([N+](=O)[O-])c2C(=O)c2c([N+](=O)[O-])ccc(O)c21, the Potency is reported as 39.8 µM (active).
For N#Cc1c(O)c2c(-c3ccc(-c4ccccc4O)cc3)csc2[nH]c1=O, the “activity change, negative = cell loss” value was -14.6%.
For COc1ccc(Br)cc1S(=O)(=O)NC(=O)/C=C/c1ccccc1Cc1ccc2ccccc2c1, the Potency was 31.6 µM (active).
For Cc1c(NS(=O)(=O)c2ccccc2)cc(C(C)C)c(O)c1S(=O)(=O)c1ccc(Cl)cc1, the Potency was 28.2 µM (active).
For COc1cc2c(c(O)c1OC/C=C(\C)CC/C=C(/C)CCC=C(C)C)CN(C(CCC(=O)O)C(=O)O)C2=O (stereo unspecified), the Potency was 7.94 µM (active).
For O=S(=O)(O)c1ccc2c(N=Nc3ccc(S(=O)(=O)O)c4ccccc34)c(O)c(S(=O)(=O)O)cc2c1, the “activity change, negative = cell loss” value was -4.02%.
In the case of CC1(COc2ccc(CC3SC(=O)NC3=O)cc2)CCCCC1 (stereo unspecified), the Potency is reported as 31.6 µM (active).
For CCS(=O)(=O)c1cccc(C(=O)Nc2ccc(-c3nc4ccccc4s3)c(O)c2)c1, the Potency was 14.1 µM (active).
In the case of CC1(C(=O)O)NCCc2cc(O)c(O)cc21 (stereo unspecified), the “activity change, negative = cell loss” value is reported as -4.98%.
With O=C(Nc1cccc(C(=O)OCc2cc(=O)n3nc(C4CC4)sc3n2)c1)c1cccc(F)c1 the “activity change, negative = cell loss” value was -10.7%.
With Cc1cc(-c2ccc(N=Nc3ccc4c(S(=O)(=O)O)cc(S(=O)(=O)O)c(N)c4c3O)c(C)c2)ccc1N=Nc1ccc2c(S(=O)(=O)O)cc(S(=O)(=O)O)c(N)c2c1O the “activity change, negative = cell loss” value was -8.92%.
In the case of O=C(NCc1ccccc1Cl)c1ccc2c(O)c(S(=O)(=O)c3ccccc3)c(=O)[nH]c2c1, the “activity change, negative = cell loss” value is reported as -8.67%.
With Cc1cc(OCCCc2c(C(=O)O)n(Cc3cccnc3)c3c(-c4c(COc5ccc(N6CCN([S+](C)(=O)[O-])CC6)cc5)nn(C)c4C)cccc23)cc(C)c1Cl the Potency was 14.1 µM (active).
For O=S(=O)(Nc1ccc(O)c(Sc2nc3ccccc3s2)c1)c1cc(Cl)ccc1Cl, the Potency was 35.5 µM (active).
